Laboratory results taken from the supplement of paper PMC4466140.

B1: unnamed (peptide)
chain: RSRRSSFAYPQQVAI

Biological target: CaNbp2
Assay: SPOT peptide array binding signal intensity (averaged, normalized) (arbitrary units (background-subtracted, floor 0; scale differs between SH3 domains)); higher = stronger binding of the SH3 domain to the peptide
Protocol: (§1)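 GST-tagged SH3 domains from S. cerevisiae (Sc), A. gossypii (Ag), C. albicans (Ca) and S. pombe (Sp) were incubated at 10 ug/ml overnight at 4 C on cellulose SPOT membranes carrying 292 synthetic 15-mer peptides mined from the S. cerevisiae proteome (cysteines replaced by serines). Binding was detected with anti-GST antibody, HRP secondary and chemiluminescence, quantified with Genespotter, and reported as normalized spot intensities averaged over biological replicates.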

Binder | SPOT peptide array binding signal intensity
B1 | 130

Biological target: CaRvs167
Assay: as above
Protocol: as §1

Binder | SPOT peptide array binding signal intensity
B1 | 5.67

Biological target: CaRvs167-3
Assay: as above
Protocol: as §1

Binder | SPOT peptide array binding signal intensity
B1 | 13.5

Biological target: CaSho1
Assay: as above
Protocol: as §1

Binder | SPOT peptide array binding signal intensity
B1 | 66.5

Biological target: CaSla1-D1-D2
Assay: as above
Protocol: as §1

Binder | SPOT peptide array binding signal intensity
B1 | 55

Biological target: CaSla1-D3
Assay: as above
Protocol: as §1

Binder | SPOT peptide array binding signal intensity
B1 | 2.25

Biological target: ScAbp1
Assay: as above
Protocol: as §1

Binder | SPOT peptide array binding signal intensity
B1 | 27.5

Biological target: ScBbc1
Assay: as above
Protocol: as §1

Binder | SPOT peptide array binding signal intensity
B1 | 24.5

Biological target: ScBem1-D1
Assay: as above
Protocol: as §1

Binder | SPOT peptide array binding signal intensity
B1 | 79.5

Biological target: ScBzz1-D1
Assay: as above
Protocol: as §1

Binder | SPOT peptide array binding signal intensity
B1 | 37

Biological target: ScBzz1-D2
Assay: as above
Protocol: as §1

Binder | SPOT peptide array binding signal intensity
B1 | 28

Biological target: ScCyk3
Assay: as above
Protocol: as §1

Binder | SPOT peptide array binding signal intensity
B1 | 69

Biological target: ScFus1
Assay: as above
Protocol: as §1

Binder | SPOT peptide array binding signal intensity
B1 | 157

Biological target: ScHof1
Assay: as above
Protocol: as §1

Binder | SPOT peptide array binding signal intensity
B1 | 0.5

Biological target: ScHse1
Assay: as above
Protocol: as §1

Binder | SPOT peptide array binding signal intensity
B1 | 644

Biological target: ScLsb1
Assay: as above
Protocol: as §1

Binder | SPOT peptide array binding signal intensity
B1 | 1

Biological target: ScLsb2
Assay: as above
Protocol: as §1

Binder | SPOT peptide array binding signal intensity
B1 | 7.5

Biological target: ScLsb3
Assay: as above
Protocol: as §1

Binder | SPOT peptide array binding signal intensity
B1 | 59

Biological target: ScLsb4
Assay: as above
Protocol: as §1

Binder | SPOT peptide array binding signal intensity
B1 | 24.5

Biological target: ScMyo3
Assay: as above
Protocol: as §1

Binder | SPOT peptide array binding signal intensity
B1 | 3.5

Biological target: ScMyo5
Assay: as above
Protocol: as §1

Binder | SPOT peptide array binding signal intensity
B1 | 8.5

Biological target: ScNbp2
Assay: as above
Protocol: as §1

Binder | SPOT peptide array binding signal intensity
B1 | 141

Biological target: ScPex13
Assay: as above
Protocol: as §1

Binder | SPOT peptide array binding signal intensity
B1 | 10

Biological target: ScRvs167
Assay: as above
Protocol: as §1

Binder | SPOT peptide array binding signal intensity
B1 | 8.33

Biological target: ScSho1
Assay: as above
Protocol: as §1

Binder | SPOT peptide array binding signal intensity
B1 | 304

Biological target: ScSla1-D1-D2
Assay: as above
Protocol: as §1

Binder | SPOT peptide array binding signal intensity
B1 | 339

Biological target: ScSla1-D3
Assay: as above
Protocol: as §1

Binder | SPOT peptide array binding signal intensity
B1 | 20.2

Biological target: SpAbp1-D1
Assay: as above
Protocol: as §1

Binder | SPOT peptide array binding signal intensity
B1 | 36

Biological target: SpBbc1
Assay: as above
Protocol: as §1

Binder | SPOT peptide array binding signal intensity
B1 | 3.5

Biological target: SpBzz1-D1
Assay: as above
Protocol: as §1

Binder | SPOT peptide array binding signal intensity
B1 | 169

Biological target: SpBzz1-D2
Assay: as above
Protocol: as §1

Binder | SPOT peptide array binding signal intensity
B1 | ≤ 0

Biological target: SpCyk3
Assay: as above
Protocol: as §1

Binder | SPOT peptide array binding signal intensity
B1 | 1.5

Biological target: SpHof1
Assay: as above
Protocol: as §1

Binder | SPOT peptide array binding signal intensity
B1 | 93.5

Biological target: SpHof1-2
Assay: as above
Protocol: as §1

Binder | SPOT peptide array binding signal intensity
B1 | 13

Biological target: SpHof1-3
Assay: as above
Protocol: as §1

Binder | SPOT peptide array binding signal intensity
B1 | 203

Biological target: SpHse1
Assay: as above
Protocol: as §1

Binder | SPOT peptide array binding signal intensity
B1 | 168

Biological target: SpLsb1
Assay: as above
Protocol: as §1

Binder | SPOT peptide array binding signal intensity
B1 | 7.75

Biological target: SpLsb4
Assay: as above
Protocol: as §1

Binder | SPOT peptide array binding signal intensity
B1 | 59

Biological target: SpMyo1
Assay: as above
Protocol: as §1

Binder | SPOT peptide array binding signal intensity
B1 | 6.75

Biological target: SpNbp2
Assay: as above
Protocol: as §1

Binder | SPOT peptide array binding signal intensity
B1 | 91

Biological target: SpPex13
Assay: as above
Protocol: as §1

Binder | SPOT peptide array binding signal intensity
B1 | 17

Biological target: SpRvs167
Assay: as above
Protocol: as §1

Binder | SPOT peptide array binding signal intensity
B1 | 8.83

Biological target: SpSla1-D1-D2
Assay: as above
Protocol: as §1

Binder | SPOT peptide array binding signal intensity
B1 | 3

Biological target: SpSla1-D3
Assay: as above
Protocol: as §1

Binder | SPOT peptide array binding signal intensity
B1 | 10
